Compound activity: PubChem, The Scripps Research Institute Molecular Screening Center
MITF primary: MITF inhibitors, primary screen, biochemical, AlphaScreen, human | Microphthalmia-associated transcription factor (Homo sapiens), O75030 | AlphaScreen MITF homodimerization, bead proximity signal | inhibition, % at 2.6 µM | 650,000 compounds, 0.91% hits; in the data active = inhibition above about 50%
TEAD-YAP block: TEAD-YAP interaction inhibition, primary screen, TEAD-YAP interaction inhibitor project, luminescence, HEK-TIYL cells; TEAD-Gal4/YAP UAS-luciferase luminescence; inhibition, % at 9.12 µM; 640,000 compounds, 1.4% hits; AID 1259422, 2018; in the data active = inhibition above about 32%
GPR151 activ: activators of human GPR151, primary screen, cell-based, PathHunter beta-arrestin, luminescence | G-protein coupled receptor 151 (Homo sapiens), Q8TDV0 | PathHunter beta-arrestin GPR151 cells | activation, % at 11.2 µM | 650,000 compounds, 1% hits; in the data active = activation above about 4.9%
FBW7 act: FBW7 E3 ligase activators, primary screen, biochemical, AlphaScreen, human. F-box/WD repeat-containing protein 7 (Homo sapiens), Q969H0. AID 1259310, 2017. normalized activity (activation), % at 26.1 µM. 650,000 compounds, 0.13% hits. AlphaScreen FBW7–phospho-cyclin E peptide binding, activator screen; in the data active = normalized activity above about 1.9%;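 also: purified mutant Fbw7 with reduced substrate affinity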
Large screens that a line does not name were inactive. An excerpt weighted towards active compounds, which were near 3.5% of everything screened.

Cc1cc(-c2cccc3[nH]c(C(F)(F)F)nc23)nn1C(=O)c1cccnc1	TEAD-YAP block 63
CCc1cc(=O)oc2c(C)c(OCC(=O)OC(C)C)ccc12	none
Cc1csc(NC(=O)CSc2nnc3c4c(C)c(C)sc4nc(C(C)C)n23)n1	none
CCC1CN(Cc2nc3ccccc3[nH]2)Cc2cc(OC)ccc2O1 (stereo not given)	none
COC(=O)c1ccc(C)c(NS(=O)(=O)c2ccc3ccccc3c2)c1	TEAD-YAP block 53
Cc1ncc(CO)c(/C=N/NC(=O)c2cc(O)c(O)c(O)c2)c1O	MITF primary 99
COc1ccc(-c2cn3cc(-c4cccc([N+](=O)[O-])c4)nc3n2C)cc1	TEAD-YAP block 98
CN(C)/N=C/C=C1\CC/C(=C\c2ccco2)C1=O	MITF primary 55
C/C=C/c1ccc(OCCCN2CC(C)OC(C)C2)c(OC)c1 (stereo not given)	none
O=C(O)c1ccc(/C=N/Nc2nc3ccccc3s2)cc1	none
COCC1CCCCN1Cc1nc(-c2ccc(OC)c(OC)c2OC)no1 (stereo not given)	none
COc1cc(Nc2ccnc(-c3ccc(C(N)=O)cc3)n2)cc(OC)c1OC	TEAD-YAP block 51
CCCNc1cc(-c2cccs2)ncn1	none
CCN(Cc1ccccc1)S(=O)(=O)c1cc(C(=O)Nc2ccc(Cl)c(Cl)c2)ccc1F	TEAD-YAP block 54.9
Nc1cccc(-c2cnc3c(Nc4ccccc4)nccn23)c1	TEAD-YAP block 87.9
COc1ccc(OC)c(C2C(C#N)=C(N)N(N(C)C)C3=C2C(=O)CC(C)(C)C3)c1 (stereo not given)	none
COc1ccc([N+](=O)[O-])cc1C1NN=C(c2ccccc2)S1 (stereo not given)	none
COc1ccc(C(=O)Nn2c(SCc3ccc(Cl)cc3)nc3ccccc3c2=O)cc1	none
COc1ccc(-c2cc(=O)oc3c(OC)c(OC)ccc23)cc1	TEAD-YAP block 56
O=C(CCl)N1CCN(S(=O)(=O)c2ccccc2)CC1	TEAD-YAP block 34.5
COC(=O)C1=C(C)N(C)C(=O)NC1c1ccccc1OC (stereo not given)	none
O=S(=O)(O)c1cc(I)c(O)c2ncccc12	MITF primary 123
O=S(=O)(NC1CCCCC1Nc1ccc(F)cc1)c1ccccc1 (stereo not given)	none
O=C1CN(S(=O)(=O)c2ccc3[nH]c4c(c3c2)CCCC4)c2ccccc2N1	TEAD-YAP block 61.8
Cc1nn(C)c(C)c1-c1nc(NCCc2ccc(O)cc2)c2ncn(-c3ccsc3)c2n1	TEAD-YAP block 56
O=S(=O)(CCCOc1ccc(F)cc1)NC1CCN(Cc2ccccc2)CC1	none
c1ccc(CNc2ccnc(Nc3ccc(N4CCOCC4)cc3)n2)cc1	TEAD-YAP block 41
COC(=O)COc1cc(Br)c(/C=C2/NC(=O)NC2=O)cc1OC	none
CCCCCCOc1ccccc1/C=C1/N=C(c2ccc(Cl)cc2)OC1=O	none
NNC(=O)c1c(N)n(-c2ccc3ccccc3c2)c2nc3ccccc3nc12	TEAD-YAP block 47
c1ccc(Nc2nc(NCc3nc4ccccc4[nH]3)c3ncn(-c4ccccc4)c3n2)cc1	TEAD-YAP block 34
COc1ccccc1CN1CCN2C(=O)[C@@H](Cc3ccc(O)cc3)NC(=O)[C@H]2C1	none
CCn1c(=O)/c(=C2/Sc3ccc(Cl)cc3N2C)s/c1=C1/C(=O)N(C)N=C1C	none
O=C(CSc1nc2[nH]ncc2c(=O)n1-c1ccccc1)Nc1ccc(C(F)(F)F)cc1	none
CC1(C)c2ssc(=S)c2-c2ccccc2N1C(=O)c1ccccc1	TEAD-YAP block 57
CCN(CC)C(=O)C1CCCN(c2nc(Nc3ccc(NC(C)=O)cc3)c3ncn(C(C)C)c3n2)C1 (stereo not given)	TEAD-YAP block 46
Cc1ccc(Nc2nc(CSc3nnc(N)s3)cs2)cc1	TEAD-YAP block 44
CCN(CC)c1nc(C)nc2sc(C(=O)Nc3cc(Cl)ccc3OC)c(C)c12	none
O=C(O)C(Cc1ccccc1)N1C(=O)C2CCCCC2C1=O (stereo not given)	FBW7 act 2.6
O=C1c2ccccc2C(=O)c2c1oc1c3c(ccc21)OCN(CCCN1CCOCC1)C3	TEAD-YAP block 80.9
CCCCN(C)C1CCN(C(=S)Nc2ccc(OC)cc2)CC1	none
CCSc1nnc(NC(=O)c2c(OC)cccc2OC)s1	none
O=C1CCCN1CCCNc1nc(Nc2ccc(-n3ccnc3)cc2)nc2c1ncn2-c1ccsc1	TEAD-YAP block 61
